CSC inhib: cancer stem cell viability inhibitors, primary screen, luminescence; inhibition, % at 7.5 µM; actives 1.1% (n = 300,000); cancer stem cell-like cells viability; in the data active means inhibition above about 75%; inconclusive means no clear call, values can overlap the other calls; tested in HMLE shEcad cells
Mdm2 MdmX PPI: inhibitors of human Mdm2-MdmX association, primary screen, cell-based, luminescence, split luciferase, SaOS-2, uHTS | Protein Mdm4 (Homo sapiens) + E3 ubiquitin-protein ligase Mdm2 (Homo sapiens), … | SaOS-2 split-luciferase Mdm2/MdmX complementation | inhibition, % at 8 µM | actives 3% (n = 330,000) | AID 485346, 2010;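 active means inhibition of at least 50% at 8 µM in the primary screen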
Target sequence (O15151 whole entry, looked up): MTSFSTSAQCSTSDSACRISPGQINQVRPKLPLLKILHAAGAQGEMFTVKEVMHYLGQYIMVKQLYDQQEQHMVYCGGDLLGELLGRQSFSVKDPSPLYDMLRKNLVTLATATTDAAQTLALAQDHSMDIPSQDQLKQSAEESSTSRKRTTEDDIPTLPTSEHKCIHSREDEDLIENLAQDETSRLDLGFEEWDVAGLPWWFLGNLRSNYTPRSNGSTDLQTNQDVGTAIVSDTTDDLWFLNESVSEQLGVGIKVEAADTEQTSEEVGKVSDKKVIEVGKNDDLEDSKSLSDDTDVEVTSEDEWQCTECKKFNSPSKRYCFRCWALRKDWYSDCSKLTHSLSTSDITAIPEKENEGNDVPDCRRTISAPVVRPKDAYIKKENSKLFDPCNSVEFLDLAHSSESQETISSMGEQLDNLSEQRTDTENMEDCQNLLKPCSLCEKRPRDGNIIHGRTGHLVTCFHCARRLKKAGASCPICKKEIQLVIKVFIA
Target sequence (Q00987 whole entry, looked up): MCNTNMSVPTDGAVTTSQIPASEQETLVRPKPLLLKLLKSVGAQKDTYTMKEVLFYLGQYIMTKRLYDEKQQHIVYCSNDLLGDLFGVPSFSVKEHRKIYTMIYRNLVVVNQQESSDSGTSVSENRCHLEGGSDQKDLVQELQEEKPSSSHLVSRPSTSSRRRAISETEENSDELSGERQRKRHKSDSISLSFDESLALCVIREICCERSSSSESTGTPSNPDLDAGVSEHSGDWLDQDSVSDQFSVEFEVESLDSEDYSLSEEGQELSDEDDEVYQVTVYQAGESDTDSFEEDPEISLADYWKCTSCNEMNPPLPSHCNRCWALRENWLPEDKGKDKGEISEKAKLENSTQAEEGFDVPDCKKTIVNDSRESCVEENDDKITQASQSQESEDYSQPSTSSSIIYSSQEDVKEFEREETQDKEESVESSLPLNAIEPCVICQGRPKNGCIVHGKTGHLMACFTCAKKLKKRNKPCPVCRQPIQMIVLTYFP
Calb FLC: C. albicans growth inhibition with fluconazole, primary screen, CaCi-2 strain, Alamar Blue fluorescence. C. albicans CaCi-2 (fluconazole-resistant clinical isolate) + fluconazole, 48 h. growth inhibition, % (concentration not given with the values). actives 0.57% (n = 300,000);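 active means growth inhibition above about 58% in most replicates, limit read from the data, passing the limit was not always enough; inconclusive means exactly half the replicates above a set limit; inactive means most replicates below a set limit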;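 further: all wells also contain fluconazole at 8 µg/ml as a sub-toxic cotreatment; 0% = median of DMSO wells and 100% = median of geldanamycin control wells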
MPTP block: mitochondrial permeability transition pore inhibitors, primary screen, biochemical, isolated mouse mitochondria, absorbance. Ca2+ swelling absorbance, 30 min. inhibition, % at 10 µM. actives 1.4% (n = 360,000). AID 602449, 2012;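 active means inhibition of 50% or more, scaled per plate between neutral and stimulator controls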;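 further: 0% = DMSO wells given calcium and 100% = 1 mM EGTA wells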
Beta cell apopt: inhibitors of cytokine-induced beta cell apoptosis, primary screen, luminescence; protection from apoptosis, % (concentration not given with the values); actives 0.8% (n = 300,000); INS-1E cytokine-induced death, ATP luminescence, 48 h; percent of positive-control rescue, neutral wells zero;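 active means Every replicate reaches about 75%, or at least half do and their mean reaches it too, limit read from the data; inconclusive means At least half of replicates reach the limit but their mean does not; inactive means Under half of replicates reach the limit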;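 further: 0% = cytokine-treated negative control wells and 100% = positive control rescue; higher means more ATP so stronger rescue from cytokine killing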
Mdm2 MdmX conf: Mdm2-MdmX complex disruptors, retested hits, confirmation, luminescence, single concentration. inhibition, % at 8 µM. actives 55% (n = 10,000). shares compounds with Mdm2 MdmX PPI. Mdm2-MdmX binding, luminescent assay; in the data active means inhibition above about 40%
Full FLuc ctr: full-length luciferase signal inhibition, confirmation, counter-screen for Mdm2/MdmX interaction inhibitor project, cell-based, single concentration, SaOS-2; shares compounds with Mdm2 MdmX PPI; SaOS-2 full-length luciferase counterscreen, luminescence; inhibition, % at 8 µM; actives 77% (n = 6,200);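 active means mean inhibition at 8 µM reaching about 37%, which flags the compound as non-specific, limit read from the data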;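 further: p53-null SaOS-2 cells with luciferase driven by a doxycycline-inducible promoter; compound on cells about two nights before reading with doxycycline added after day one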
An asterisk follows results filed as active; ? = inconclusive; · = not tested or not shown. Most compounds without a hit are left out; they make up all but 4.8% or so of the library.

SMILES	CSC inhib	Mdm2 MdmX PPI	Calb FLC	MPTP block	Beta cell apopt	Mdm2 MdmX conf	Full FLuc ctr
Cc1cccc(Nc2ncnc3ccc(Br)cc23)c1	32	76*	15	8	5	59*	26
CN1CCCN(c2ncnc3scc(-c4ccc(F)cc4)c23)CC1	-11	9	8	3	-4	·	·
O=C(NC(Cc1nn[nH]n1)C(=O)OCc1ccccc1)OCc1ccccc1 (stereo not drawn)	·	·	·	0	·	·	·
COc1ccc(-c2nc(NC(=O)c3ccc(OCC(=O)Nc4ccc(F)cc4)c(OC)c3)sc2C)cc1	10	61*	0	-1	-4	46*	58*
O=C(CCl)N(C/C=C/c1ccccc1)c1ccc2c(c1)OCCO2	1	79*	-24	-1	-18	67*	26
Cc1ccc(C)c(N2CCN(C(=O)c3ccc(Cn4c(=O)[nH]c5ccccc5c4=O)cc3)CC2)c1	18	91*	38	2	8	52*	47*
COc1ccccc1CCNC(=O)C1CCN(c2nnc(C)c3c(C)n(-c4ccc(C)cc4)nc23)CC1	11	89*	28	-2	33	39	79*
Cc1ccc(C2CC(c3cccs3)=NN2C(=O)CCl)cc1 (stereo not drawn)	29	100*	3	-2	-10	96*	53*
Cc1sc2ncnc(N3CCCCC3)c2c1C	-11	-22	6	1	-8	·	·
CC(C)n1c(O)c(/C=C2\C=NN=C2c2ccccc2)sc1=S	51	61*	-7	19	-9	43*	48*
CC(=O)c1nn(-c2cccc(Br)c2)cc1C(=O)c1ccc2ccccc2c1	·	63*	-8	-4	9	30	·
CN(C)CCN1CCN(C2CN(Cc3cn(Cc4ccccc4)nn3)S(=O)(=O)C2)CC1 (stereo not drawn)	·	·	·	1	·	·	·
O=C(Nc1ncnc2c1ncn2[C@@H]1O[C@H](/C=C/C(=O)N2CCN(c3ccc(F)cc3)CC2)[C@@H](O)[C@H]1O)c1ccccc1	·	·	·	1	·	·	·
CCN1C(=O)c2cccc3c(NC(=O)c4ccc(S(=O)(=O)N(C)C)cc4)ccc1c23	-4	59*	45	-1	-2	33	64*
CCOC(=O)C(=O)Nc1nc(-c2ccc3c(c2)CCN3C(=O)C2CC2)c(C)s1	-2	-4	-20	2	4	·	·
CC1(C(=O)NS(=O)(=O)c2ccc(Cl)cc2)CCN1C(=O)CC1CC1 (stereo not drawn)	·	·	·	-1	·	·	·
CCc1nc2ccc(C(=O)NCc3cccs3)cn2c1N(C)Cc1nccs1	·	·	·	0	·	·	·
Cc1c(C(=O)NCc2ccc(C(F)(F)F)cc2)sc(=O)n1Cc1ccc(S(=O)(=O)N(C)C)cc1	·	·	·	1	·	·	·
N#Cc1c(N)nc2c(c1-c1ccccc1)CCCC2	-18	17	20	2	-2	·	·
COc1ccccc1NC(=O)Cn1cnc2c(cnn2-c2ccccc2)c1=O	-5	2	91*	3	·	·	·
N#C/C(=C\c1ccccc1[N+](=O)[O-])c1nc(C2CC2)cs1	3	-20	0	0	-11	·	·
Cc1cccc(/N=C/c2c(O)n(Cc3ccc4c(c3)OCO4)c(=O)c3ccccc23)n1	12	53*	-8	-2	-1	27	·
O=C1Nc2cc(C(=O)NCCCN3CCCC3)ccc2S/C1=C/c1cccc(Cl)c1	·	·	·	-1	·	·	·
CCNC(=O)C1CCCN(C(=O)c2ccccc2OC(F)(F)F)CC1 (stereo not drawn)	·	·	·	1	·	·	·
Cc1c(NC(=S)NC(=O)c2sc3ccccc3c2Cl)cccc1C(=O)O	-6	-30	23	-2	-3	·	·
SMILES	CSC inhib	Mdm2 MdmX PPI	Calb FLC	MPTP block	Beta cell apopt	Mdm2 MdmX conf	Full FLuc ctr
Cc1ccc(NC(=O)CSCc2cc(=O)n3ccsc3n2)c(C)c1	0	-5	-3	2	-4	·	·
Cc1ccccc1-n1c(SCC(=O)Nc2ccccc2Cl)nc2n[nH]c(C)c2c1=N	16	66*	22	0	1	12	·
CC(C)c1nc(SCC(=O)Nc2nc3c(s2)CCCC3)c2ccccc2n1	-11	85*	-11	1	-6	64*	45*
COc1ccc(/C=N\NC(=O)c2ccccc2Cl)cc1COc1c(F)c(F)c(F)c(F)c1F	72	56*	-3	1	4	22	·
CCN1C(=O)C2(Nc3ccccc3-c3nc4ccccc4n32)c2cc(OC)ccc21 (stereo not drawn)	0	66*	-9	1	-2	96*	24
COc1cccc(/C=N/Nc2ccc(C(=O)O)cc2)c1O	25	54*	11	-1	21	24	·
Cc1nc2ncccn2c1-c1csc(Nc2ccccc2)n1	-9	62*	16	9	9	24	·
Cc1onc(-c2c(Cl)cccc2Cl)c1C(=O)N/N=C(\N)COc1ccc(Cl)cc1	101*	72*	93*	7	91*	82*	40*
CC1(C)CCCN(Cc2c(O)ccc3c(=O)c(-c4nc5ccccc5s4)c(N)oc23)C1	?	14	-5	8	2	·	·
CC(C)(C)c1ccc(NC(=O)NC2CCCc3ccccc32)cc1 (stereo not drawn)	64	70*	-5	26	21	53*	70*
COc1ccc(-c2csc(C(NC(C)=O)c3ccc(F)c(F)c3)n2)cn1 (stereo not drawn)	·	·	·	0	·	·	·
Cc1cc(C)c(/C=C(\C#N)S(=O)(=O)c2ccccc2)[nH]1	7	20	-2	2	-4	·	·
Cc1nnc(N2CCC(C(=O)N3CCCCCC3)CC2)c2nn(-c3ccc(Cl)cc3)c(C)c12	4	60*	-1	-2	4	33	83*
Cc1ccc(S(=O)(=O)N[C@@H](C)CO)cc1	·	·	·	0	·	·	·
CCc1ccccc1NC(=O)Nc1ccc(F)cc1	-5	20	4	39	6	·	·
O=C(Nc1ccccc1C(=O)NC(Cc1ccccc1)C(=O)NC1CCCCCC1)c1ccccc1 (stereo not drawn)	-5	62*	-1	1	16	-1	·
CC(Sc1ncnc2sccc12)C(=O)Nc1ccc(S(N)(=O)=O)cc1 (stereo not drawn)	-8	33	·	1	-3	·	·
O=C(c1ccc(OC2CCN(CCc3ccccc3)CC2)cc1)N1CCC(CO)CC1	-1	-5	-7	2	2	·	·
CCOc1ccccc1NC(=O)c1ccc2ccccc2c1	-5	7	0	0	0	·	·
CCOC(=O)c1ccc(NC(=O)Cn2cccc2)cc1	·	1	32	1	-2	·	·
